# The whole screen tested about 5,500 compounds, of which about 2,000 (36%) were called active. Inconclusive results (about 18%) are left out. This is one part of the list. Unmarked numbers belong to inactive results. No stated cut-off is given here; in the data, active means normalized growth mostly below about 0.91 (no sharp cut-off); inconclusive means no clear call, values can overlap the other calls; inactive means mostly above about 0.92.
# Experiment: chemical genetic growth profiling, strain panel (AID 1159580);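 further: tested at 20 µM; growth read once vehicle control cultures reached saturation at 30 °C; 1 = growth at the plate median or of vehicle wells; lower values mean less growth of the strain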
# Settings: S. cerevisiae deletion strains, growth OD
# [1] = locus YDL101C, strain DUN1, active compounds read low
# [2] = locus YHR030C, strain SLT2, active compounds read low
smiles,measurement,setting,value
Cc1nn(Cc2nnc(SCc3cccc(C(F)(F)F)c3)o2)c(C)c1Br,normalized growth,"locus YAR019C, strain CDC15, active compounds read low",0.982
same,normalized growth,"locus YBL105C, strain PKC1, active compounds read low",0.969
same,normalized growth,"locus YBR135W, strain CKS1, active compounds read low",0.967
same,normalized growth,"locus YBR136W, strain MEC1, active compounds read low",0.97
same,normalized growth,"locus YBR160W, strain CDC28, active compounds read low",0.975
same,normalized growth,"locus YDL017W, strain CDC7, active compounds read low",0.977
same,normalized growth,"locus YDL028C, strain MPS1, active compounds read low",0.973
same,normalized growth,[1],0.972
same,normalized growth,"locus YDL108W, strain KIN28, active compounds read low",0.969
same,normalized growth,"locus YDL132W, strain cdc53, active compounds read low",0.969
same,normalized growth,"locus YDL214C, strain PRR2, active compounds read low",0.932
same,normalized growth,"locus YDR052C, strain DBF4, active compounds read low",0.983
same,normalized growth,"locus YDR054C, strain cdc34, active compounds read low",0.975
same,normalized growth,"locus YDR226W, strain ADK1, active compounds read low",0.977
same,normalized growth,"locus YDR477W, strain SNF1, active compounds read low",0.968
same,normalized growth,"locus YER123W, strain YCK3, active compounds read low",0.921
same,normalized growth,"locus YER133W, strain GLC7, active compounds read low",0.967
same,normalized growth,"locus YFL009W, strain cdc4, active compounds read low",0.973
same,normalized growth,"locus YFL029C, strain CAK1, active compounds read low",0.979
same,normalized growth,"locus YFR003C, strain YPI1, active compounds read low",0.971
same,normalized growth,"locus YFR019W, strain FAB1, active compounds read low",0.952
same,normalized growth,"locus YFR028C, strain CDC14, active compounds read low",0.963
same,normalized growth,"locus YGR040W, strain KSS1, active compounds read low",0.957
same,normalized growth,"locus YGR052W, strain FMP48, active compounds read low",0.965
same,normalized growth,"locus YGR092W, strain DBF2, active compounds read low",0.987
same,normalized growth,[2],1.03
same,normalized growth,"locus YHR079C, strain IRE1, active compounds read low",1
same,normalized growth,"locus YHR082C, strain KSP1, active compounds read low",1
same,normalized growth,"locus YHR205W, strain SCH9, active compounds read low",0.959
same,normalized growth,"locus YIL147C, strain SLN1, active compounds read low",0.968
same,normalized growth,"locus YJL095W, strain BCK1, active compounds read low",0.965
same,normalized growth,"locus YJL128C, strain PBS2, active compounds read low",0.945
same,normalized growth,"locus YJL157C, strain FAR1, active compounds read low",0.965
same,normalized growth,"locus YJR016C, strain ILV3, active compounds read low",0.978
same,normalized growth,"locus YJR066W, strain TOR1 (second series), active compounds read low",0.969
same,normalized growth,"locus YJR066W, strain TOR1, active compounds read low",1.03
same,normalized growth,"locus YKL048C, strain ELM1, active compounds read low",0.974
same,normalized growth,"locus YKL067W, strain YNK1, active compounds read low",0.944
same,normalized growth,"locus YKL101W, strain HSL1, active compounds read low",0.905
same,normalized growth,"locus YKL193C, strain SDS22, active compounds read low",0.971
same,normalized growth,"locus YKL203C, strain TOR2, active compounds read low",1.01
same,normalized growth,"locus YLR113W, strain HOG1, active compounds read low",0.854 (active)
same,normalized growth,"locus YLR133W, strain CKI1, active compounds read low",0.935
same,normalized growth,"locus YLR403W, strain SFP1, active compounds read low",0.949
same,normalized growth,"locus YML070W, strain DAK1, active compounds read low",0.916
same,normalized growth,"locus YMR001C, strain CDC5, active compounds read low",0.973
same,normalized growth,"locus YMR205C, strain PFK2 (second series), active compounds read low",0.946
same,normalized growth,"locus YMR277W, strain FCP1, active compounds read low",0.974
same,normalized growth,"locus YNL006W, strain LST8, active compounds read low",0.971
same,normalized growth,"locus YNL020C, strain ARK1, active compounds read low",0.942
same,normalized growth,"locus YNL161W, strain CBK1, active compounds read low",0.969
same,normalized growth,"locus YNL183C, strain NPR1, active compounds read low",0.99
same,normalized growth,"locus YNL207W, strain RIO2, active compounds read low",0.975
same,normalized growth,"locus YNL222W, strain SSU72, active compounds read low",0.97
same,normalized growth,"locus YNL307C, strain MCK1 (second series), active compounds read low",0.956
same,normalized growth,"locus YOL078W, strain AVO1, active compounds read low",0.967
same,normalized growth,"locus YOL136C, strain PFK27, active compounds read low",0.881
same,normalized growth,"locus YOR061W, strain CKA2, active compounds read low",0.952
same,normalized growth,"locus YOR119C, strain RIO1, active compounds read low",1.02
same,normalized growth,"locus YOR231W, strain MKK1, active compounds read low",0.91
same,normalized growth,"locus YOR329C, strain SCD5, active compounds read low",0.978
same,normalized growth,"locus YPL031C, strain PHO85, active compounds read low",0.961
same,normalized growth,"locus YPL153C, strain RAD53, active compounds read low",0.972
same,normalized growth,"locus YPL204W, strain HRR25, active compounds read low",0.932
same,normalized growth,"locus YPL209C, strain IPL1, active compounds read low",0.982
same,normalized growth,"locus YPL256C, strain CLN2, active compounds read low",0.965
same,normalized growth,"locus YPR025C, strain CCL1, active compounds read low",0.974
same,normalized growth,"locus YPR106W, strain ISR1, active compounds read low",0.975
same,normalized growth,"locus YPR111W, strain DBF20, active compounds read low",0.947
same,normalized growth,"strain NNK1, active compounds read low",0.961
same,normalized growth,"strain TSCII, active compounds read low",0.972
Cc1nn(Cc2n[nH]c(=S)o2)c(C)c1Br,normalized growth,"locus YAL013W, strain DEP1, active compounds read low",0.998
same,normalized growth,"locus YBR229C, strain ROT2, active compounds read low",0.993
same,normalized growth,[1],1
same,normalized growth,"locus YDR150W, strain NUM1, active compounds read low",0.933
same,normalized growth,"locus YEL061C, strain CIN8, active compounds read low",1.02
same,normalized growth,"locus YGR078C, strain PAC10, active compounds read low",0.981
same,normalized growth,[2],1.02
same,normalized growth,"locus YHR087W, strain rtc3, active compounds read low",0.983
same,normalized growth,"locus YJL187C, strain SWE1, active compounds read low",0.968
same,normalized growth,"locus YJR043C, strain POL32, active compounds read low",0.983
same,normalized growth,"locus YJR075W, strain HOC1, active compounds read low",0.979
same,normalized growth,"locus YKL190W, strain CNB1, active compounds read low",1.02
same,normalized growth,"locus YLR039C, strain RIC1, active compounds read low",1.02
same,normalized growth,"locus YLR058C, strain SHM2 (second series), active compounds read low",0.996
same,normalized growth,"locus YLR085C, strain ARP6, active compounds read low",1.09
same,normalized growth,"locus YLR262C, strain YPT6, active compounds read low",1.04
same,normalized growth,"locus YML094W, strain GIM5, active compounds read low",1.02
same,normalized growth,"locus YMR219W, strain ESC1, active compounds read low",0.996
same,normalized growth,"locus YMR263W, strain SAP30, active compounds read low",0.93
same,normalized growth,"locus YNL128W, strain TEP1, active compounds read low",1.01
same,normalized growth,"locus YNL153C, strain GIM3, active compounds read low",1.01
same,normalized growth,"locus YNL298W, strain CLA4 (second series), active compounds read low",1.05
same,normalized growth,"locus YNL322C, strain KRE1, active compounds read low",0.999
same,normalized growth,"locus YNR030W, strain Alg12, active compounds read low",1.01
same,normalized growth,"locus YPL055C, strain LGE1, active compounds read low",0.955
same,normalized growth,"locus YPL241C, strain CIN2, active compounds read low",1.02
same,normalized growth,"locus YPR135W, strain CTF4, active compounds read low",1.04
